High-throughput results deposited in PubChem by The Scripps Research Institute Molecular Screening Center.
Shown are actives, neighbours in structure and some others; about 5.7% of the full set was active somewhere.
DAX1 inh-1: DAX1 (NR0B1) inhibitors on StAR promoter, primary screen, cell-based, luminescence, SF-1 (NR5A1), full-length DAX-1; HEK293T StAR-luciferase reporter, SF-1/DAX-1 repression relief; inhibition, % at 6.8 µM; 370,000 tested, 1.1% active;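 active = inhibition above the mean over all tested compounds plus 3 SD, cut at about 3.6% in these data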;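 note: 0% = DAX-1 cells with DMSO and 100% = cells lacking DAX-1 with DMSO; higher inhibition means more luminescence from relief of DAX-1 repression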
ssDAF12 agonist: S. stercoralis DAF-12 nuclear receptor activators, primary screen, cell-based, luminescence, HEK293, GRIP1 co-expression, lit1-tk-luc; Nuclear hormone receptor DAF-12 (Strongyloides stercoralis); HEK293 ssDAF-12/GRIP1 lit1-tk-luc reporter; % of 3 µM dafachronic acid response; activation, % at 6.8 µM; 370,000 tested, 1% active;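 active = activation above the mean over all tested compounds plus 3 SD, cut at about 0.9% in these data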;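 note: 0% = DMSO-only wells and 100% = 3 µM delta7-dafachronic acid wells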
DAX1 inh-2: DAX1 (NR0B1) inhibitors, primary screen, cell-based, HEK293, Gal4-DAX1, luciferase luminescence; Nuclear receptor subfamily 0 group B member 1 (Homo sapiens), P51843; 340,000 tested, 0.99% active; AID 504766, 2011; HEK293 Gal4-DAX1 luciferase reporter; inhibition, % at 6.75 µM;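 active = inhibition above the mean over all tested compounds plus 3 SD, cut at about 4.2% in these data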;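 note: 0% = DAX1-transfected cells with DMSO and 100% = empty-vector control cells with DMSO; inhibition shows as a rise in luminescence from relieved DAX1 repression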
AHR act: AHR activators, primary screen, cell-based, luminescence, luciferase reporter, human. Aryl hydrocarbon receptor (Homo sapiens), P35869. 320,000 tested, 2.5% active. AHR-responsive luciferase reporter cells. activation, % at 5 µM; in the data active = activation above about 47%;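 note: 0% = vehicle wells and 100% = reference agonist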
Target sequence (P35869 whole entry, looked up): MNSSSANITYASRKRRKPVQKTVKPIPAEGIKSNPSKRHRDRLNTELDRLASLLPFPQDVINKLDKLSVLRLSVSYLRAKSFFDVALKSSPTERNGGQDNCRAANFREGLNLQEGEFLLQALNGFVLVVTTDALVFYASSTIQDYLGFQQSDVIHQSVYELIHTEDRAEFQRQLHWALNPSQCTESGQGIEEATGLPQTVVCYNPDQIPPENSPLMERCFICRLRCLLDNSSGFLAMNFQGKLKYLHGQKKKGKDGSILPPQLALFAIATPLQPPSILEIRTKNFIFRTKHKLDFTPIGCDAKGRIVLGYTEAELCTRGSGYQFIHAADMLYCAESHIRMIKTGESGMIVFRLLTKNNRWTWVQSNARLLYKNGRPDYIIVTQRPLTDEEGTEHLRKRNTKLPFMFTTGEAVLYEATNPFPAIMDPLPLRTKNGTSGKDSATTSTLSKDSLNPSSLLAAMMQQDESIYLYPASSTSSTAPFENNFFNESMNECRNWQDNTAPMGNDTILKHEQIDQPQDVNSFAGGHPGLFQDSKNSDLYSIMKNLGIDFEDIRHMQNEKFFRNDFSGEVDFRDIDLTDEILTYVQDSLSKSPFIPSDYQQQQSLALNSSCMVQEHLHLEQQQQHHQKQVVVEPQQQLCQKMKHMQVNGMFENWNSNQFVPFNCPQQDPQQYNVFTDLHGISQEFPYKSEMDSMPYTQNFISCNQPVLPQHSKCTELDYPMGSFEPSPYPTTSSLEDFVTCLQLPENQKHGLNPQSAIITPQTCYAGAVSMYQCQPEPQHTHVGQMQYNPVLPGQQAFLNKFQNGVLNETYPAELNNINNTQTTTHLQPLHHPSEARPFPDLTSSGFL
hcDAF12 agonist: H. contortus DAF-12 nuclear receptor activators, primary screen, cell-based, luminescence, HEK293, lit1-tk-luc reporter. HEK293 hcDAF-12 lit1-tk-luc reporter; 0% DMSO, 100% Δ7-dafachronic acid. activation, % at 6.8 µM. 370,000 tested, 1.4% active. AID 652067, 2013;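 active = activation above the mean of all tested compounds plus 3 SD, cut at about 5.5% in these data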;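 note: 100% = response to 3 µM Δ7-dafachronic acid high control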
hgDAF12 agonist: H. glycines DAF-12 receptor agonists, primary screen, cell-based, luminescence, HEK293, GAL4 fusion, UAS-luciferase. HEK293 GAL4-hgDAF12 UAS-luciferase reporter, agonist luminescence; normalized to butyrate control. activation, % at 6.8 µM. 370,000 tested, 1.8% active. AID 687014, 2013;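 active = activation above a cutoff set at the mean of all screened compounds plus 3 SD, cut at about 10% in these data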;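 note: 0% = DMSO wells and 100% = sodium butyrate wells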
* = called active by the depositor; . = no result shown.

SMILES	DAX1 inh-1	ssDAF12 agonist	DAX1 inh-2	AHR act	hcDAF12 agonist	hgDAF12 agonist
N#Cc1cc(-c2ccccc2)nc(N2CCNCC2)n1	-1	-1	1	50*	-1	1
O=C(CNC(=O)[C@@H]1Cc2ccccc2CN1)Nc1ccc2c(c1)OCO2	1	-1	0	6	-1	1
N#CCCn1c2ccccc2c2nc3ccccc3nc21	-1	-1	1	70*	0	2
Cc1ccc2[nH]c(=O)c(C3C(C#N)=C(N)Oc4c3ccc3cccnc43)cc2c1 (configuration not stated)	1	1.1*	1	16	3	5
O=C(O)C1(Nc2ccc(Cl)cc2)CCCC1	0	-1	5.3*	.	0	2
O=C(Nc1ccc(CN2CCCCC2)cc1)Nc1ccccc1Cl	1	-1	3	6	1	7
Cc1ccc(CNc2ncccc2-c2nc3cc(Cl)ccc3o2)cc1	0	0	0	9	2	0
O=C(Nc1ccccc1)C1CCCCC1	0	-1	0	-2	-1	0
CN1CCN(CC(=O)Nc2nnc(-c3cccs3)s2)CC1	0	0	2	111*	3	1
CS(=O)(=O)c1ccc2nc(NC(=O)CCC(=O)c3cccs3)sc2c1	-1	-1	1	52*	0	5
O=C(COC(=O)c1ccccc1[N+](=O)[O-])c1ccc(C2CCCCC2)cc1	-1	-1	-2	5	-1	-2
CCCCNC(=S)N(CCCO)Cc1cc2cc3c(cc2[nH]c1=O)OCCO3	0	-1	1	28	0	0
Cc1ccc(NS(=O)(=O)c2cc(C(=O)O)ccc2Cl)c(C)c1	0	-1	0	1	-1	-3
O=C(Cc1ccc([N+](=O)[O-])cc1)NCc1ccccc1Cl	0	-1	0	1	-1	-3
CC(C)(C)c1ccc(C(=O)N/C(=C\c2cccs2)C(=O)N2CCOCC2)cc1	-1	-2	0	10	1	0
Cn1c(C(=O)NCc2ccc3c(c2)OCO3)cc2sccc21	-1	-1	0	13	6.2*	1
CCCONC(=O)Nc1ccccc1[N+](=O)[O-]	0	-1	0	53*	-3	2
COC(=O)c1sc(NC(=O)c2cc3c(s2)CCCC3)nc1C	2	-1	0	-17	5	7
Cc1ccc(NC(=O)c2ccc3nccnc3c2)c(C)c1	1	0	-1	-5	2	12*
Cc1csc(SC(C)C(=O)NCC2CCCCC2)n1 (configuration not stated)	0	1.0*	1	-1	1	-1
Cc1ccccc1-c1nc(-c2ccc(NC(=O)c3ccc(Br)o3)cc2)no1	0	-1	1	21	1	6
CS(=O)(=O)c1nsc2nc(=O)c(/C=C3\C=Nc4ccccc43)c(N)n12	0	1.0*	-1	4	1	1
COc1ccc(C)c2sc(N(CCN(C)C)C(=O)/C=C/c3cccs3)nc12	0	1.2*	0	11	6.1*	1
O=C(CCn1c(=O)oc2ccccc21)NCc1ccco1	1	-1	0	-1	-1	0
